The source of these data is the supplement of paper PMC10681739.

The assay has as its target T1, ETS1 (UniProt P14921).
T1 sequence: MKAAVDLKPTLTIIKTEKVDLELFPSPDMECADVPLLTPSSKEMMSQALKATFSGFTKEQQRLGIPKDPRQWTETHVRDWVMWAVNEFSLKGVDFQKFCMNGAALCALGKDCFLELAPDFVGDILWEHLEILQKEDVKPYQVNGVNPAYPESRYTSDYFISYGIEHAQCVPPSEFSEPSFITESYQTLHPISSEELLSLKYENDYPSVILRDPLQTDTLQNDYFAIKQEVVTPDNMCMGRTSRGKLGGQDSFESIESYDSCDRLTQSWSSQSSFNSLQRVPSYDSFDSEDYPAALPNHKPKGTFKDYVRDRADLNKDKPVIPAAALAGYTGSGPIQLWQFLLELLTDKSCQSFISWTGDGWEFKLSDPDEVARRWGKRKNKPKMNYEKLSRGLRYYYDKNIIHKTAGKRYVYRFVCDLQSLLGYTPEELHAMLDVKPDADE
Kind of assay: ETS1 binding intensity (PBM fluorescence), ETS1 alone (arbitrary fluorescence units); higher = stronger binding. The note with it: ETS1 concentration 1 nM; RUNX1 concentration 0 nM. The method, then: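 Cooperative genomic-context PBM: 36-bp genomic probes with neighbouring ETS1 and RUNX1 sites, double-stranded on Agilent 4x180k arrays. Full-length recombinant human ETS1 (1 nM) was incubated alone or with RUNX1 (25 nM) and detected with anti-ETS1 antibody plus Alexa488 secondary. Value is the median fluorescence intensity over 4 replicate spots; the ETS1+RUNX1 data were normalised to the ETS1-only data using probes without RUNX1 sites. The 36-bp variable region sits on the array probe with constant linker/primer flanks that are not printed.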
ATTAGAGGTAGAGGAAATACCACATGCAAAGGTTTG registered an ETS1 binding intensity of 793.

With GCACTACATTTCCCAGCTTTCCTCGCGGTAAAGAGA, the ETS1 binding intensity was 456. The figure for GAAGCAGACAGGAAGTGGGTCTGAGCGGTGGAGGGA is 7670; for TCTCTACTTCCCATTATTTCTGTGGTTAATTTCACC it is 369. The sequence CCGCTTCCGGCCTTCGCCCGGCTTACCCGCGTCGCA registered an ETS1 binding intensity of 1490. The figure for TTTATCCTTATTTCCTGGCTTCGCCCACAAGCACAG is 599; for CCTCAAAACCCGGAAACGCCTTGCGGGGCAGTGTGG it is 3330. The value for GGACGCTTCCGGTGGAAGGGAGCTGTTGCGGGGCTT was 1410.

With ACACACTGACTTCCTGTTGTGGGAGATAAAGTGTGG, the ETS1 binding intensity is 2500. GAGCAGTGGTGGGAAATGTGGGGTTGGGGGTAAAGG registered an ETS1 binding intensity of 493. The figure for CGGGTTGGGCAGGAAGCAGCATGACCGCAGTGGGTC is 1740. With ATGCCTGTAGGAGGATGTGGTTTCTACACAACTCTG, the ETS1 binding intensity amounted to 981. The value for GACACAAGAACAGCAGGATGTGGTCAGAGGCGTCGT was 2610.

Regarding CCTGAGCGCCCGGAAGGAAGGCTGTGGTAGGTTGTC, the ETS1 binding intensity is 1270. Turning to CTACCGGAAATGCAGCACCACGTAAAATGCGGTCGG, the ETS1 binding intensity came out at 3650. The figure for CTTAGTGGGGCAGGATGTGGTCAGGGAAGCTGATCT is 4440; for GGATGGCGGAAGAGGCGGCTGAGGCCGCAGGACGTG it is 4630. The value for AGAAGGCGCCGGAAGTGGTCCCGCAGAGGCGGGGTG was 8990; that for ACAATAACAGGAAGTGGTGGGGACTGCGGTGACCTG was 4750; that for GTGCGGCGGGAAACGCGTTCCCCGGCAACCGCGCCC was 401. The value for TCTGCCGCCAGCCCATCCGCGACCGCATCCAGATCT was 346. TATCACATCCTGCCGGACAAAAAGGCCAAACCACCT showed an ETS1 binding intensity of 536.

The sequence GCAGCTGCAAACAGGAAACCACAGCAGCGTAGCGGA gave an ETS1 binding intensity of 2910. The sequence CTGCACTTCCGGTCAGGCGGTCGGGCTGCGGGGCCC came in with an ETS1 binding intensity of 5690. TCCTATATACTTCCGTTTGCCTCGCGGTTTCTTTCT displayed an ETS1 binding intensity of 1300. As to CAGATCTGAAAGGGAAGTGGTTTCAAGAGGGTTCTT, the ETS1 binding intensity worked out at 967. For the sequence CTGCTGCTTTTAGGATGTGGTTTTATTATTGTCGGG, the ETS1 binding intensity is 670. The sequence CCGCCACCGGAAGCGCCCTCCTAATCCCCGCAGCGC had an ETS1 binding intensity of 6290. In turn, GCCGCGCGGAAGCCTCCGCCCTGTGGTTTTGGAGCC displayed an ETS1 binding intensity of 368. In the case of TGTCGGGCGGATGTGTACCGGCGGTAATATAGTAAG, the ETS1 binding intensity amounted to 2300.

GGGGGAATGTAGGAAGTATCATCGCCCACAAGAAAG displayed an ETS1 binding intensity of 644.

Sequence GCAGTCAGAAGGTGCGGATGCGGTAAGGTATGCGCT came in with an ETS1 binding intensity of 1130. Sequence CCCAAGCTACGGAAGTTAAACCTCAAACATGAAATC gave an ETS1 binding intensity of 1110. The value for TATGGCGGGCAGGAAGTGCGGGTGCGCGCCTGCGCA was 4640; that for AGGCAGCACAGGAAGTTATAACCACATGTACACTTG was 3790. GGCGGAAGCTGCCGCTGCCTTGCGCCCCCACACACG had an ETS1 binding intensity of 640.

In the case of GTGTGGAAGGAGGAAGCGAGAATGTGGTTACTTAGG, the ETS1 binding intensity was 718. The figure for GGGCAGGCCGGATGTGGGAGACCACAAAGCCCAAGG is 5360; for GAAGTGAGGTCAGGATGTGGTGGGTGACCCCTGAAA it is 911; for TGTTTTTGTTTCCGTTTACAAACCACAACAAAGGTG it is 736.
